Most compounds without a hit are left out; they make up all but 10% or so of the library.
Gal4-VP16 FLuc: Gal4-VP16 reporter inhibition counter-screen; Potency, µM (highest dose often 53.6 µM), without a hit: top-dose activity, negative = inhibition, usual class: inhibitors; Drosophila S2 Gal4-VP16 UAS-luciferase, luminescence, 20 h; actives 3.5% (n = 310,000);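 note: Gal4-VP16 expression switched on by copper sulfate through the metallothionein promoter; % is set by controls: 0 for no effect and ±100 for the full control effect; nearly all actives have a fitted effect of over 50% in size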
SW480 rereplic: inducers of DNA re-replication in SW480 colon cancer cells; SW480 DNA re-replication, Hoechst DNA content imaging, 48 h; Potency, µM (titrated, usually from 46.1 µM), inactives show top-dose re-replication activation, usual class: activators; actives 1.8% (n = 340,000); AID 624297; note: % of control where 0% means no effect; nearly all actives have a fitted effect of over 55% in size
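Image-based DNA-content assay: after two days of treatment, nuclei were labelled with the DNA dye Hoechst and imaged, and hits were compounds raising the count of nuclei showing high fluorescence intensity.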
KB-V1 MDR tox: kills drug-selected multidrug resistant KB-V1 cells; KB-V1 MDR cells viability, CellTiter-Glo, 72 h; Potency, µM (highest dose often 46.1 µM), actives largely listed as cytotoxic; actives 3.4% (n = 400,000); AID 1347076; note: % is set by controls: 0 for no effect and ±100 for the full control effect; nearly all actives have a fitted effect of over 60% in size
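KB-V1, DMEM (no phenol red) + 10% FBS; cpd pin-transferred, titration series; 72 h, 37 degrees C; CellTiter-Glo, luminescence. Data normalized, curve-fit.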
KB-3-1 tox: KB-3-1 parental cell cytotoxicity; actives 1.4% (n = 400,000); KB-3-1 viability, CellTiter-Glo ATP luminescence, 72 h; Potency, µM (highest dose often 46.1 µM), usual class: cytotoxic; note: % is set by controls: 0 for no effect and ±100 for the full control effect; nearly all actives have a fitted effect of over 60% in size
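Screening of KB-3-1 cells (DMEM, 10% FBS, phenol-red free) ran from lowest to highest compound concentration; after 72 h at 37 °C viability was read luminescently and curves fitted.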
MCF10A rerep: induces DNA re-replication in MCF 10a normal breast cells. Potency, µM (doses to about 46.1 µM), for inactives: top-dose activity, positive = re-replication, actives largely listed as activators. actives 2.9% (n = 350,000). AID 624296. MCF 10A DNA re-replication, Hoechst nuclear intensity, 48 h; note: % of control where 0% means no effect; nearly all actives have a fitted effect of over 50% in size
RORgamma inh: ROR gamma (mouse) transcription inhibition; P51450; Potency, µM (titrated, usually from 53.6 µM), without a hit: at the top dose activity change, negative = inhibition, most hits filed as inhibitors; actives 5.4% (n = 310,000); AID 2551; Drosophila S2 Gal4-RORgamma UAS-luciferase reporter, 20 h; note: % is set by controls: 0 for no effect and ±100 for the full control effect; nearly all actives have a fitted effect of over 60% in size
Target sequence (P51450 whole entry, looked up, the tested form may be a part): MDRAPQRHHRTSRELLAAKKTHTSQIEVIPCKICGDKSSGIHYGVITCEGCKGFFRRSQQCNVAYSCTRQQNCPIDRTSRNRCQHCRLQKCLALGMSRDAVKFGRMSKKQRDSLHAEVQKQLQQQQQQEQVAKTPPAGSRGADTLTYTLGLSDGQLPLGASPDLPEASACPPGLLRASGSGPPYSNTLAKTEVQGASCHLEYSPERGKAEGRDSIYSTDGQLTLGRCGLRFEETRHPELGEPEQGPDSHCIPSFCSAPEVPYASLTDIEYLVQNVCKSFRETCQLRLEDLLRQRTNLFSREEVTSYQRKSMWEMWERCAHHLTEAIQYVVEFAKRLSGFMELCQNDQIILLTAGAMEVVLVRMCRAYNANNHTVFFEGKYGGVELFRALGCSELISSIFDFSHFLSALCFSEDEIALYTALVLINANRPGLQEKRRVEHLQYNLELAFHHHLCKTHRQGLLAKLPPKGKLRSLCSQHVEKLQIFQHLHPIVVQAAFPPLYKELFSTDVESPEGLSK
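Stable Schneider cell line, Gal4 DNA-binding domain fused to ROR gamma, UAS-luciferase. Cmpd 1 hr RT → CuSO4 700 uM final → 20 hr RT → luciferase reagent 10 min → luminescence.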
Active calls of the source: *; i = inactive; ? = inconclusive; . = no result shown; [ ] = dose if it differs, or a comment. Calls come from the whole dose curve; as a rule, active = well fitted curve in the direction sought with a large enough effect; inconclusive = small, poorly fitted or top-dose-only effect, or another doubt; inactive = no such curve, though single readings can be large; an effect the other way counts as inactive or inconclusive. Potency is the fitted concentration of half-maximal effect.

SMILES	Gal4-VP16 FLuc	SW480 rereplic	KB-V1 MDR tox	KB-3-1 tox	MCF10A rerep	RORgamma inh
CC1CCCCN1S(=O)(=O)c1ccc(S(=O)(=O)NCCc2ccncc2)cc1 (stereo not drawn)	15.0%	-18.1%	20.6µM*	i	-0.4%	?
COc1cccc(N(CC(=O)N2CCCCCC2)S(C)(=O)=O)c1	-8.0%	-11.2%	i	i	0.82µM*	-25.5%
CSc1ncccc1C(=O)N1CCCC(N2CCN(c3ccccc3C)CC2)C1 (stereo not drawn)	.	.	?	i	.	.
CCC1NC(=S)N(C2CCCCC2)C1=O (stereo not drawn)	?	0.9%	i	i	0.3%	11.2µM*
O=C(O)c1cccc(S(=O)(=O)Nc2cccc(S(=O)(=O)Nc3ccc(Br)cc3)c2)c1	.	-1.8%	i	i	0.2%	.
COc1ccccc1N1CCN(C(=O)CN(CCc2ccccc2)S(C)(=O)=O)CC1	-5.7%	-5.7%	9.2µM*	i	-3.0%	16.6%
Cc1ccc(Nc2nc(C(=O)NCc3ccco3)cs2)cc1	7.4%	-0.6%	?	i	22.1%	30.7%[10 µM]
Cn1c(SCC(=O)Nc2nccs2)nnc1C1CC1	-5.3%	-1.4%	?	i	0.0%	-0.3%
Cc1ccc(NC(=O)c2cc(S(=O)(=O)N3CCOCC3)cs2)cc1	27.4%	2.8%	i	i	0.2%	11.7%
Cc1sc2cc3c(c(C(=O)c4ccccc4)[n+]2c1C)-c1cccc2cccc-3c12	11.2µM*	?	i	7.31µM*	11.6µM*	?
O=C(COc1nsnc1N1CCOCC1)N/N=C/c1ccccc1O	3.16µM*	18.4µM*	?	i	?	0.708µM*
CCCn1c(NC(=O)c2cccc(C)c2C)nc2ccccc21	2.24µM*	?	?	?	?	2µM*
CCOc1ccc(NC(=S)Nc2ccc(OCc3ccccc3)cc2)cc1	22.4µM*	1.8%	i	i	-1.6%	?
O=C(N/N=C/c1ccc(O)cc1)c1ccc(NC(=O)c2ccccc2Br)cc1	-23.6%	?	i	i	?	-32.6%
N#Cc1cc2c(=O)n3ccccc3nc2n(-c2ccccc2Cl)c1=O	-5.2%	4.61µM*	i	?	4.11µM*	-9.3%
COc1ccc(NC(=O)CC2C(=O)N(C)C(=S)N2CCc2ccccc2)cc1 (stereo not drawn)	-5.2%	?	10.3µM*	?	?	?
COc1ccc(C(=O)NN2CCOCC2)cc1[N+](=O)[O-]	-2.0%	-25.3%	?	?	-24.5%	1.1%
CCOc1ccc(-n2cc(-c3ccc(OC)c(OC)c3)[nH]c2=S)cc1	?	-9.9%	i	i	3.8%	1.26µM*
CCOC(=O)c1ccc(NC(=O)N2CCN(c3ccccn3)CC2)cc1	-2.1%	2.3%	16.4µM*	i	-0.4%	-0.3%
COc1ccc(NC(=O)C2(C)Cc3c(-c4cccc(C(N)=O)c4)ccnc3O2)cn1 (stereo not drawn)	.	.	i	9.2µM*	.	.
C=CCOC(=O)C1=C(C)NC(SCC(=O)Nc2nccs2)=C(C#N)C1c1ccc(Cl)cc1 (stereo not drawn)	?	1.58µM*	i	?	1µM*	11.2µM*
O=C1CC(=C(c2ccccc2)c2ccccc2)C(=O)N1CCCCN1CCN(c2ccccc2)CC1	0.3%	?	?	20.6µM*	?	-9.2%
O=C(OCC(=O)N1CCN(C(=O)c2ccco2)CC1)c1cc(-c2ccc(Cl)c(Cl)c2Cl)nc2ccccc12	?	?	20.6µM*	?	?	-29.6%
COc1cc(NC(=S)N2CCN(c3ccccn3)CC2)c(OC)cc1Cl	?	-69.2%	18.4µM*	i	-5.1%	19.4%
CCN(CC)CC#CCOC(=O)[C@@](O)(c1ccccc1)C1CCCCC1	-12.1%[17 µM]	-0.3%	.	.	17.6%	-15.8%[16.9 µM]
SMILES	Gal4-VP16 FLuc	SW480 rereplic	KB-V1 MDR tox	KB-3-1 tox	MCF10A rerep	RORgamma inh
Cc1nn(Cc2ccccc2)c(Cl)c1C(=O)OCC(=O)NC(=O)NC12CC3CC(CC(C3)C1)C2	-6.6%	0.8%	i	i	4.9%	3.6%
C/C=C/OC(=O)NC(c1ccccc1)[C@]1(C(C)=O)CCCC1=O (stereo partly drawn)	-3.8%[10 µM]	.	.	.	.	1.5%[10 µM]
CC1CCCN(C(=O)c2ccc3c(c2NCCO)C(=O)c2ccccc2C3=O)C1 (stereo not drawn)	-23.3%	-4.7%	4.61µM*	i	6.3%	-25.2%
CCOc1cc(C#N)c(NC(=O)Cn2nnc(-c3ccc(C)cc3)n2)cc1OCC	.	.	i	i	.	.
CCN1CCN(C(c2ccc(F)cc2)c2sc3nc(-c4ccco4)nn3c2O)CC1 (stereo not drawn)	.	.	i	i	.	.
C=CCn1c(SCc2ccc(F)cc2)nc2c1c(=O)[nH]c(=O)n2C	-0.4%	-21.0%	i	i	-5.0%	37.3%
O=C(CN1C(=O)C2(SCC(=O)N2c2cccc(Cl)c2)c2ccccc21)NCc1ccccc1 (stereo not drawn)	.	.	?	i	.	.
Cc1ccc(C(=O)CCC(=O)NCc2ccccc2)cc1	3.9%	4.0%	i	i	-4.9%	3.4%
COCC1=C2c3ccccc3[C@H](C[N+](=O)[O-])C(C(=O)OC)(C(=O)OC)CC2C2C(=O)N(c3ccccc3)C(=O)C2C1 (stereo partly drawn)	4.2%	.	.	.	.	-11.2%
c1ccc(CCNc2ncnc3sccc23)nc1	15.8µM*	-7.9%	?	?	0.2%	?
CCOC(=O)C(C)Sc1cc(CS(=O)(=O)c2ccccc2)nc(-c2ccccc2)n1 (stereo not drawn)	0.1%	0.7%	20.6µM*	i	9.6%	16.6%
CC(C)c1ccc(-n2nnnc2SCc2nc(N)nc(N)n2)cc1	.	.	i	i	.	.
O=C(N/N=C/c1ccccc1)c1ccc(CN2C(=O)c3cccc4cccc2c34)cc1	-11.1%	?	i	i	16.4µM*	-8.4%
COC(=O)c1cc2oc3ccccc3c2n1CC(=O)Nc1ccc(C)cc1C	.	.	?	i	.	.
O=C(OCc1nc2ccc(Cl)cc2n1CCO)c1ccccc1C(=O)c1ccccc1	10.6%	2.3%	16.4µM*	i	-1.5%	6.5%
CC(C)Sc1nnc(NC(=O)c2ccc3c(c2)OCO3)s1	-15.0%	-4.7%	i	i	-2.4%	-41.3%
O=C1C2CCCCN2C(=O)N1CCN1CCN(c2cccc(Cl)c2)CC1 (stereo not drawn)	.	-2.9%	i	i	0.0%	.
c1ccc2c(N3CCCC3)nc(-c3ccncc3)nc2c1	-5.6%	-4.9%	i	i	-8.7%	-44.6%
Cc1cc(C)cc(NC(=O)C(Cc2ccccc2)NS(=O)(=O)c2ccc3c(c2)CCC(=O)N3)c1 (stereo not drawn)	.	.	i	i	.	.

Source: PubChem BioAssay
